CYP2C9 activ = increases human cytochrome P450 2C9 activity; P11712; 1.4% of 96,000 active; activation factor at 5 µM; recombinant CYP2C9, luciferin-H conversion, luminescence; hits give high values; factor 1 = untreated enzyme, 0 = blocked;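 active means activation factor of 2 or more for CYP2C9 at a 5 µM dose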;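 further: 0 = sulfaphenazole-blocked wells and 1 = vehicle-only wells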
Target sequence (P11712 whole entry, looked up): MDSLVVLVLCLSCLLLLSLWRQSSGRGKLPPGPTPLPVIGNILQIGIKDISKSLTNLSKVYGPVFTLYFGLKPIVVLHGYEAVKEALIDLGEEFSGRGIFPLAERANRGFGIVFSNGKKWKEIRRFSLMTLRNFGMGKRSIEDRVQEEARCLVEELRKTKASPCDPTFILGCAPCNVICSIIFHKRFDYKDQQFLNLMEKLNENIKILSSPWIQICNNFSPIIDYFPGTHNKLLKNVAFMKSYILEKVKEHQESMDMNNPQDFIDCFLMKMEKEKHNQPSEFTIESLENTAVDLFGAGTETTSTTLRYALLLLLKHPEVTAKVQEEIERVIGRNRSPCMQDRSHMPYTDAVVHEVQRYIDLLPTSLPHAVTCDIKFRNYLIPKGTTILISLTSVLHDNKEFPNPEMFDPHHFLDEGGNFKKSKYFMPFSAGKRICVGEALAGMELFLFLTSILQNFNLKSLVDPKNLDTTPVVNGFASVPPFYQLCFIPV
CYP2C9 inh = human CYP2C9 inhibition; P11712; CYP2C9 Supersomes, luciferin-H conversion, luminescence; inhibition, % at 5 µM; 20% of 96,000 active; AID 777;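 active means blocking of liver enzyme CYP2C9 beyond about 50% at 5 µM, limit read from the data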
CYP2C19 activ = increases human CYP2C19 enzyme activity | P33261 | recombinant CYP2C19, luciferin-H EGE luminescence; hits give high values; 0 = fully inhibited enzyme, 1 = untreated enzyme | activation factor at 5 µM | 96,000 tested, under 10 active;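 active means activation factor of at least 2 at 5 µM in the primary screen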;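 further: 0 = wells with 2.5 mM tranylcypromine and 1 = vehicle-only wells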
CYP2C19 inhib = blocks human cytochrome P450 2C19 | inhibition, % at 5 µM | 21% of 96,000 active | CYP2C19 Supersomes, luciferin-H EGE luminescence, 30 min;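 active means CYP2C19 inhibition above a set limit at 5 µM in the primary screen, cut at about 50% in these data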;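 further: plate controls were negative control wells for no effect and 2.5 mM tranylcypromine positive control for full effect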
PLAP act = activators of human placental alkaline phosphatase. P05187. purified PLAP enzyme, luminescent substrate read-out; hits give high values. activation fold at 20 µM. 1.2% of 96,000 active; in the data active means activation fold above about 2
Active calls of the source: *; . = not tested or not shown. The list is not random: actives were taken first. Their share in the collection is about 31%.

SMILES	CYP2C9 activ	CYP2C9 inh	CYP2C19 activ	CYP2C19 inhib	PLAP act
O=S(=O)(NC1c2cccc3cccc(c23)C1N1CCNCC1)c1ccccc1 (stereo not drawn)	0.8	19	0.4	56*	1.7
CC(C)n1nc(C(=O)Nc2nc3ccc(S(C)(=O)=O)cc3s2)c2ccccc2c1=O	0.8	21	1	-3	1
Cc1ccc(C(=O)NC(=S)Nc2cc(-c3nc4ccccc4s3)ccc2C)cc1	0.7	31	0.7	25	0.9
CCOC(=O)c1cnc(SCC(=O)Nc2cc(OC)cc(OC)c2)nc1N	0.6	44	1	2	1
Cc1ccc(C(=O)O/N=C(\N)c2ccc(Br)cc2)cc1C	1.5	-46	0.9	5	0.9
COc1ccc(C(C)=O)cc1CN1C(=O)C(C)N(c2ccc(C)cc2)C1=O (stereo not drawn)	0.2	84*	0.2	82*	1.6
O=C(C1Cc2ccccc2CN1S(=O)(=O)c1ccc(F)cc1)N1CCCCC1 (stereo not drawn)	0.9	7	0.8	19	1.1
Cc1ccc(C2C(C(=O)c3sc(C)nc3C)=C(O)C(=O)N2CCN2CCOCC2)o1 (stereo not drawn)	0.8	22	1	-3	1.4
Nc1c(S(=O)(=O)c2ccccc2)c2nc3ccccc3nc2n1/N=C/c1cccc(O)c1	0.7	31	0.9	10	1.2
COc1ccc(CNS(=O)(=O)c2cccc(S(=O)(=O)N3CCOCC3)c2)cc1	0.5	46	0.4	58*	1.1
CCOc1ccccc1N1CCN(S(=O)(=O)CC)CC1	0.8	24	0.7	35	1.4
CCOc1ccccc1NC(=O)c1cccc(NC(=O)CC(c2ccccc2)c2ccccc2)c1	0.5	51*	0.3	71*	1.2
Cc1nc(SCC(=O)c2ccccc2)c(C#N)c(-c2ccco2)c1C(=O)NCc1ccco1	0.2	79*	0.5	45	1.4
COc1ccc(/C=C/C(=O)c2sc(-c3ccc(Cl)cc3)nc2C)cc1	0.6	45	0.9	7	1.1
Cc1cc(C)c(NC(=O)C(C)c2cccc(C(=O)c3ccccc3)c2)c(C)c1 (stereo not drawn)	0.3	73*	0.3	72*	0.9
CC(=O)Nc1ccc(NC(=O)C(C)n2nc([N+](=O)[O-])c(Br)c2C)cc1 (stereo not drawn)	0.9	7	0.7	29	1.1
Cc1ccc2cc(C(c3nnnn3C(C)(C)C)N3CCCCCC3)c(=O)[nH]c2c1 (stereo not drawn)	0.3	65*	0.7	32	1.6
COc1ccccc1NC(=O)NCc1ccc2c(c1)OCO2	1.1	-6	0.5	54*	0.9
Fc1ccc(CSc2ncnc3nc[nH]c23)cc1	0.6	40	0.5	47	1.7
COc1ccc(Oc2ncc(CN3CCN(c4ccccc4)CC3)s2)cc1	0.1	93*	0.2	82*	1.8
c1coc(CNc2c3c(nc4ncnn24)CCCC3)c1	0.9	13	0.9	10	0.8
COC(=O)c1ccc(-c2ccc(C(=O)N3CCCN(C)CC3)cc2)cc1	1.3	-26	0.9	7	1.1
CCOc1ccc(NC(=O)Cn2nnc(-c3ccccc3NC(=O)C3CC3)n2)cc1	0.6	36	0.2	82*	0.9
Cc1ccc(Cl)cc1Nc1nc(-c2sc(NC(=O)c3cccc(Cl)c3)nc2C)cs1	0.5	55*	0.8	22	1
CCOC(=O)C1=C(CN2CCC(C)CC2)NC(=O)NC1c1ccc(Cl)cc1 (stereo not drawn)	0.1	89*	0.2	78*	0.7
SMILES	CYP2C9 activ	CYP2C9 inh	CYP2C19 activ	CYP2C19 inhib	PLAP act
NC(=O)CSCc1c(Cl)cccc1Cl	1.2	-15	1	0	0.8
Brc1c(CSc2nnc(-c3ccco3)o2)nc2ccccn12	2.2*	-122	0.2	78*	1.4
CN(C)S(=O)(=O)N1CCN(CC(O)COc2ccc3cc(Br)ccc3c2)CC1 (stereo not drawn)	0.4	58*	0.5	48	1.4
C=CCOc1c(Cl)cc(CNCCC)cc1Cl	0.8	24	0.4	59*	0.8
COc1ccc(CNC(=O)C(c2ccncc2)N(C(=O)Cc2cccs2)c2ccccc2C)cc1 (stereo not drawn)	0.7	28	0.5	54*	1
CSc1nc2[nH]c3c(c2c2ncnn12)CCCC3	0.8	20	0.9	8	0.6
CCc1cc2c(NCCC(=O)O)ncnc2s1	0.9	12	0.9	12	0.8
Cc1ccc(-c2nnc(SCC(=O)Nc3ccc4c(c3)oc3ccccc34)n2C)c(Cl)c1	0.4	59*	0.8	24	0.8
O=C1OCC2=C1C(c1ccc3c(c1)OCO3)Sc1ccccc1N2 (stereo not drawn)	0.3	70*	0	96*	0.9
O=C(NCc1ccc2c(c1)OCO2)c1nn(-c2ccccc2)c(=O)c2ccccc12	0.1	94*	0.1	87*	1.2
CCOc1ccc(OCC(=O)c2c(O)c3ccccc3oc2=O)cc1	0.1	91*	1	-1	1
CCOc1ccc(-c2n[nH]c(C)c2Oc2ccc(OC)cc2)c(O)c1	0	99*	0	100*	.
O=C(CN1C(=O)C2CC=CCC2C1=O)NC1=NCCS1 (stereo not drawn)	1	2	1	-1	1.1
O=S(=O)(Cc1ccc(Cl)cc1)N1CCN(Cc2ccccc2)CC1	0.9	12	0.7	30	1
CC1CCN(S(=O)(=O)c2ccc(NC(=O)Cc3cccs3)cc2)CC1	0.6	38	0.8	22	0.6
CCOc1ccccc1-n1c(SCC(=O)NC(C)(C)C)nnc1-c1ccoc1C	0.6	36	0.6	40	1.3
CCCC(=O)Nc1ccc(C(=O)NNC(=S)NC(=O)c2cccs2)cc1	0.7	28	0.9	7	2.4*
O=C(NCc1ccco1)c1ccc2c(=O)n(Cc3ccco3)c(SCC(=O)N3CCCC3)nc2c1	0.4	64*	0.8	23	1.3
CCCCOc1ccc(NC2=NC3(CCCC3)N=C(N)N2)cc1	1.2	-16	1.1	-6	1.5
Cn1c(CSc2nc3ccc(Br)cc3[nH]2)nc2ccccc21	0.8	23	0.2	82*	1.2
CCOc1ccccc1OCCOCCN1CC(C)OC(C)C1 (stereo not drawn)	1.1	-13	1	-2	0.9
Cc1cccc(C2Nc3ccccc3C(=O)N2CCc2ccccc2)n1 (stereo not drawn)	0.4	61*	0.4	61*	0.7
N#Cc1cc(-c2ccccc2)c[nH]c1=O	0.9	11	1.1	-9	1.2
COc1ccc(C)cc1NC(=O)c1ccc2c(c1)OCO2	1.8	-76	0.1	86*	0.5
CCOC(=O)N1CCN(S(=O)(=O)c2ccc(C(=O)Nc3nc4ccc(F)cc4s3)cc2)CC1	0.4	64*	0.8	22	0.9
O=C(NNc1cccc(Cl)n1)Nc1ccccc1	1	1	0.6	35	0.9

Screens as filed in PubChem BioAssay.
